# Assay results published in PubChem BioAssay (NCATS).
# Records with an inconclusive call do not appear. Entries that show only a call come without a potency. Calls of active or inactive are those of the source. Calls follow the shape of the dose curve; as a rule, active = well fitted inhibition curve with a large enough effect; inconclusive = small, poorly fitted or top-dose-only effect; inactive = flat fitted curve, though single readings scatter.
# Columns and labels:
# Assay in all cases: qHTS profiling for inhibitors of Plasmodium falciparum proliferation (AID 504749); also: nearly all actives have a fitted effect of over 60% in size
# Conditions in all cases: P. falciparum in erythrocytes, SYBR Green DNA, 72 h; series mostly up to 28.7 µM
# AA1029 = test system: AA1029
# How it was run: (§1)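 Infected RBCs, 0.3% parasitemia/2.5% Hct final; cpd 72 h, 37 C, 5% CO2; lysis buffer with saponin/triton/SYBR Green I, o/n RT dark; FI 485/535; norm. to artemisinin (0.29 uM) and DMSO.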
# AS120 = test system: AS120
# How it was run: as §1
# ATS189 = test system: ATS189
# How it was run: as §1
# ATS95 = test system: ATS95
# How it was run: as §1
# C2A = test system: C2A
# How it was run: as §1
# CP185 = test system: CP185
# How it was run: as §1
# CP191 = test system: CP191
# How it was run: as §1
# CP192 = test system: CP192
# How it was run: as §1
# CP194 = test system: CP194
# How it was run: as §1
# CP201 = test system: CP201
# How it was run: as §1
# CP203 = test system: CP203
# How it was run: as §1
# CP211 = test system: CP211
# How it was run: as §1
# CP215 = test system: CP215
# How it was run: as §1
# CP217 = test system: CP217
# How it was run: as §1
# CP237 = test system: CP237
# How it was run: as §1
# CP238 = test system: CP238
# How it was run: as §1
# CP247 = test system: CP247
# How it was run: as §1
# CP250 = test system: CP250
# How it was run: as §1
# CP252 = test system: CP252
# How it was run: as §1
# CP256 = test system: CP256
# How it was run: as §1
# Potency is read from the fitted curve at half-maximal effect.
Compound,Potency (AA1029),Potency (AS120),Potency (ATS189),Potency (ATS95),Potency (C2A),Potency (CP185),Potency (CP191),Potency (CP192),Potency (CP194),Potency (CP201),Potency (CP203),Potency (CP211),Potency (CP215),Potency (CP217),Potency (CP237),Potency (CP238),Potency (CP247),Potency (CP250),Potency (CP252),Potency (CP256)
c1ccc2sc(SNC3CCCCC3)nc2c1,inactive,inactive,inactive,inactive,inactive,inactive,inactive,inactive,inactive,inactive,inactive,inactive,inactive,inactive,inactive,inactive,inactive,inactive,inactive,inactive
COCC(C)N(C(=O)CCl)c1c(C)csc1C (stereo unspecified),inactive,inactive,inactive,inactive,inactive,inactive,inactive,inactive,inactive,inactive,inactive,inactive,inactive,inactive,inactive,inactive,inactive,inactive,inactive,inactive
C[C@]12CCC(=O)C[C@@H]1CC[C@@H]1[C@@H]2CC[C@]2(C)[C@@H](O)CC[C@@H]12,inactive,inactive,inactive,inactive,inactive,inactive,inactive,inactive,inactive,inactive,inactive,inactive,inactive,inactive,inactive,inactive,inactive,–,inactive,inactive
CCC(C)(S(=O)(=O)CC)S(=O)(=O)CC,inactive,inactive,inactive,inactive,inactive,inactive,inactive,inactive,inactive,inactive,inactive,inactive,inactive,inactive,inactive,inactive,inactive,–,inactive,inactive
ClC=C(Cl)Cl,inactive,inactive,inactive,inactive,inactive,inactive,inactive,inactive,inactive,inactive,inactive,inactive,inactive,inactive,inactive,inactive,inactive,inactive,inactive,inactive
CC[N+](C)(CC)CCOC(=O)C(O)(c1ccccc1)c1ccccc1,inactive,inactive,inactive,inactive,inactive,inactive,inactive,inactive,inactive,inactive,inactive,inactive,inactive,inactive,inactive,inactive,inactive,inactive,inactive,inactive
O=C1CN(O)C(c2ccccc2)=c2cc(Cl)ccc2=N1,inactive,inactive,inactive,inactive,inactive,inactive,inactive,inactive,inactive,inactive,inactive,inactive,inactive,inactive,inactive,inactive,inactive,inactive,inactive,inactive
O=CC=O,inactive,inactive,inactive,inactive,inactive,inactive,inactive,inactive,inactive,inactive,inactive,inactive,inactive,inactive,inactive,inactive,inactive,inactive,inactive,inactive
CCNC(C)Cc1cccc(C(F)(F)F)c1 (stereo unspecified),inactive,inactive,inactive,inactive,inactive,inactive,inactive,inactive,inactive,inactive,inactive,inactive,inactive,inactive,–,inactive,inactive,inactive,inactive,inactive
O=C(O)C(Cl)(Cl)Cl,inactive,inactive,inactive,inactive,inactive,inactive,inactive,inactive,inactive,inactive,inactive,inactive,inactive,inactive,inactive,inactive,inactive,inactive,inactive,inactive
O=C(NCNC(=O)NC1C(=O)NC(=O)N1CO)NC1C(=O)NC(=O)N1CO (stereo unspecified),inactive,inactive,inactive,inactive,inactive,inactive,inactive,inactive,inactive,inactive,inactive,inactive,inactive,inactive,inactive,inactive,inactive,inactive,inactive,inactive
c1csc(C2(N3CCCCC3)CCCCC2)c1,inactive,inactive,inactive,inactive,inactive,inactive,inactive,inactive,inactive,inactive,inactive,inactive,inactive,inactive,–,inactive,inactive,inactive,inactive,inactive
[O]=[Cd],inactive,inactive,inactive,inactive,inactive,inactive,inactive,inactive,inactive,inactive,inactive,inactive,inactive,inactive,inactive,inactive,inactive,inactive,inactive,inactive
CC(=O)OO,inactive,inactive,inactive,inactive,inactive,inactive,inactive,inactive,inactive,inactive,inactive,inactive,inactive,inactive,inactive,inactive,inactive,inactive,inactive,inactive
O[C@H]1[C@H]2[C@H](O)CCCN2C[C@H]1O,inactive,inactive,inactive,inactive,inactive,inactive,inactive,inactive,inactive,inactive,inactive,inactive,inactive,inactive,inactive,inactive,inactive,inactive,inactive,inactive
CCC(N)Cc1c[nH]c2ccccc12 (stereo unspecified),inactive,inactive,inactive,inactive,inactive,inactive,inactive,inactive,inactive,inactive,inactive,inactive,inactive,inactive,inactive,inactive,inactive,inactive,inactive,inactive
O=S(=O)(O)c1cc(O)ccc1O,inactive,inactive,inactive,inactive,inactive,inactive,inactive,inactive,inactive,inactive,inactive,inactive,inactive,inactive,inactive,inactive,inactive,inactive,inactive,inactive
O=C1CC[C@@]2(O)C3Cc4ccc(O)c5c4C2(CCN3CC2CC2)[C@H]1O5 (stereo partly specified),inactive,inactive,inactive,inactive,inactive,inactive,inactive,inactive,inactive,inactive,inactive,inactive,inactive,inactive,inactive,inactive,inactive,inactive,inactive,inactive
CCCCCl,inactive,inactive,inactive,inactive,inactive,inactive,inactive,inactive,inactive,inactive,inactive,inactive,inactive,inactive,inactive,inactive,inactive,inactive,inactive,inactive
CNC(C)C(O)c1ccc(O)cc1 (stereo unspecified),inactive,inactive,inactive,inactive,inactive,inactive,inactive,inactive,inactive,inactive,inactive,inactive,inactive,inactive,inactive,inactive,inactive,inactive,inactive,inactive
CCC1(CC)C(=O)NC(=O)N(C)C1=O,inactive,inactive,inactive,inactive,inactive,inactive,inactive,inactive,inactive,inactive,inactive,inactive,inactive,inactive,inactive,inactive,inactive,inactive,inactive,inactive
C=CCN1CC[C@]23c4c5ccc(O)c4O[C@H]2[C@@H](O)C=C[C@H]3[C@H]1C5,inactive,inactive,inactive,inactive,inactive,inactive,inactive,inactive,inactive,inactive,inactive,inactive,inactive,inactive,inactive,inactive,–,inactive,inactive,inactive
COC1=CC=C2[C@H]3Cc4ccc(OC)c5c4[C@@]2(CCN3C)[C@H]1O5,inactive,inactive,inactive,inactive,inactive,inactive,inactive,inactive,inactive,inactive,inactive,inactive,inactive,inactive,–,inactive,inactive,inactive,inactive,inactive
CC(C)Nc1ccc(Nc2ccccc2)cc1,7.08 µM (active),11.2 µM (active),5.62 µM (active),7.94 µM (active),8.91 µM (active),8.91 µM (active),4.47 µM (active),5.36 µM (active),3.38 µM (active),4.78 µM (active),8.49 µM (active),3.79 µM (active),4.26 µM (active),5.01 µM (active),7.94 µM (active),10 µM (active),4.47 µM (active),5.01 µM (active),7.08 µM (active),7.94 µM (active)
CCCCCCCCOC(=O)c1ccccc1C(=O)OCCCCCCCC,inactive,inactive,inactive,inactive,inactive,inactive,inactive,inactive,inactive,inactive,inactive,inactive,inactive,inactive,inactive,inactive,inactive,inactive,inactive,inactive
CCC1(c2ccccc2)C(=O)NC(=O)NC1=O,inactive,–,inactive,inactive,inactive,inactive,inactive,–,inactive,inactive,inactive,inactive,inactive,inactive,inactive,inactive,inactive,inactive,inactive,inactive
c1ccc(C2(N3CCCC3)CCCCC2)cc1,11.2 µM (active),11.2 µM (active),inactive,–,inactive,12.6 µM (active),11.2 µM (active),–,–,–,–,–,–,8.91 µM (active),11.2 µM (active),–,7.94 µM (active),–,–,–
